# PubChem BioAssay
# The other results are listed elsewhere or left out. Active and inactive are the calls of the source.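 How the source made its calls, unless noted: active means inhibition above a limit from the primary screen, the mean over all compounds plus 3 SD (cut at about 19% in these data); inactive means the rest.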
# Test system: not listed separately
# Assay: KLF5 expression inhibitors, confirmation, DLD-1 cells, luminescence (AID 1834;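 active means inhibition above a set limit taken from the earlier primary screen, cut at about 63% in these data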;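 further: 0% = DMSO wells and 100% = LY294002 at 200 µM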)
# Conditions: DLD-1 KLF5 promoter firefly luciferase reporter, at 4 µM, hits give high values
row,SMILES,inhibition
1,Cc1ccc(-c2cn3cc(C)ccc3n2)cc1,85% (active)
2,Nc1ccc2nn(-c3ccc(Cl)cc3)nc2c1,-145% (inactive)
3,CN(NC(=O)c1ccccc1F)c1nc(C(F)(F)F)nc2ccccc12,77% (active)

# Test system: not listed separately
# Assay: cytotoxicity in rat IEC-6 cells, cytotoxicity control for KLF5 inhibitor project, cell-based, luminescence, triplicate (AID 1905; in the data active means inhibition above about 23%;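 further: cells exposed to compounds for 48 hours before viability read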)
# Conditions: IEC-6 rat intestinal cells, viability luminescence; at 4 µM; hits give high values
row,SMILES,inhibition
1,Cc1ccc(-c2cn3cc(C)ccc3n2)cc1,8.78% (inactive)
2,Nc1ccc2nn(-c3ccc(Cl)cc3)nc2c1,4.57% (inactive)
3,CN(NC(=O)c1ccccc1F)c1nc(C(F)(F)F)nc2ccccc12,59.6% (active)

# Test system: Fam108b (Abhd17b) serine hydrolase [Mus musculus]
# Assay: mouse Fam108b serine hydrolase inhibitors, confirmation, counter-screen for RBBP9 inhibitor project, biochemical, fluorescence polarization, triplicate (AID 1978);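 further: 0% = median of active Fam108b wells and 100% = catalytically dead S170A mutant; inhibitors free the probe so polarization falls as inhibition rises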
# Conditions: recombinant Fam108b, FP-Rh probe fluorescence polarization; at 9.51 µM; hits give high values
row,SMILES,inhibition
1,O=C(N/N=C/c1sc(N2CCCCC2)nc1-c1cccs1)c1cccnc1,9.2% (inactive)
2,Oc1ccc(C2Nc3cccc4cccc(c34)N2)cc1,14.4% (inactive)
3,Oc1oc(-c2ccccc2Br)nc1/C=N/c1ccccn1,68.7% (active)
4,O=C(CCn1c(SCC(=O)c2ccccc2)nc2ccccc2c1=O)NCc1ccc(F)cc1,-13.1% (inactive)
5,Cc1ccc(NS(=O)(=O)c2ccc(N/N=C/c3ccccc3OCC(=O)O)c([N+](=O)[O-])c2)c(C)c1,17.7% (inactive)
6,Cc1cccc2cc3c(N)c(C(=O)N4CCCc5ccccc54)sc3nc12,4.65% (inactive)
7,COCCOC(=O)c1sc(=S)n(CCOC)c1N,19.6% (active)
8,COc1ccc(OC)c(Nc2nc(-c3ccc(O)c(O)c3)cs2)c1,-20.9% (inactive)
9,Cc1ccc(-c2nc3c(cnn3-c3ccccc3)c(=O)o2)cc1,16.2% (inactive)
10,O=C(Nc1ccc(-c2csc(Nc3cccc(C(F)(F)F)c3)n2)cc1)c1cccc(C(F)(F)F)c1,33.6% (active)
11,Cc1nc(NC(=O)c2cccc(Cl)c2)sc1-c1csc(Nc2cccc(Cl)c2)n1,9.74% (inactive)
12,COCCNC(=O)Nc1ccc2nc(-c3ccco3)c(-c3ccco3)nc2c1,17.4% (inactive)
13,Cc1[nH]n(C(N)=S)c(=O)c1N=Nc1ccc(Cl)cc1Cl,22.4% (active)
14,COC(=O)CSc1nccc(-c2cccs2)n1,-1% (inactive)
15,COc1ccc(-c2nc(CS(=O)CC(=O)NCc3ccccn3)c(C)o2)cc1 (configuration not stated),23.4% (active)
16,O=C(NNc1c2ccccc2nc2ccccc12)c1cc2ccccc2cc1O,51.3% (active)

row,SMILES,inhibition
1,COc1ccc(NS(=O)(=O)c2cc(NC(=O)CC(=O)c3ccc([N+](=O)[O-])cc3)ccc2C)cc1,44.3% (active)
2,COc1ccc(/C=C/C(=O)OCC(=O)Nc2cccc(Oc3ccccc3)c2)c(OC)c1,47.3% (active)
3,C/C(=N\Nc1cccc(C(=O)O)c1)c1ccc2c(c1)Nc1ccccc1S2,26.1% (active)
4,CCCCC(=O)Nc1nc(C)c(-c2csc(Nc3ccc(Cl)cc3)n2)s1,8.42% (inactive)
5,COc1ccc2nc(Nc3nc4cc5c(cc4s3)OCCO5)sc2c1,-9.21% (inactive)
6,O=C(NC1CC1)c1ccc(-c2ccccc2)cc1,-4.72% (inactive)
7,Cc1ccc(C2C3=C(Nc4[nH]n(-c5ccccc5)c(=O)c42)c2ccccc2C3=O)cc1 (configuration not stated),56.8% (active)
8,CC[N+](C)(CC)CCC[n+]1c(-c2ccccc2)c2cc(N)ccc2c2ccc(N)cc21,61.8% (active)
9,c1ccc(CSc2nnc(-c3ccco3)c(-c3ccco3)n2)cc1,1.53% (inactive)
10,Clc1ccccc1CSc1nnc(-c2ccco2)c(-c2ccco2)n1,1% (inactive)
11,O=[N+]([O-])c1cc(Cl)cc(/C=N/NC(=S)Nc2cc(S(=O)(=O)N3CCOCC3)ccc2Cl)c1O,46.8% (active)
12,C/C(=C\c1ccco1)C1Nc2cccc3cccc(c23)N1,26.3% (active)
13,COc1cccc(C2Nc3cccc4cccc(c34)N2)c1,12.6% (inactive)
14,Cc1cccc(-c2nc(Nc3ccc(O)cc3)c3ccccc3n2)c1,17.7% (inactive)
15,COc1ccc(-c2csc(NC(=O)COC(=O)Cc3ccc(Cl)cc3Cl)n2)cc1,3.19% (inactive)
